# p53 reactivator = qHTS assay for re-activators of p53 using a Luc reporter; Potency, µM (doses to about 92.2 µM), actives largely listed as activators; 320,000 compounds, 0.063% hits; AID 504706, 2011; H1299 p53-A138V BP100-luciferase reporter, luminescence, 24 h; also: nearly all actives have a fitted effect of over 45% in size
#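 H1299 (p53-null), stable ts p53-A138V + BP100-Luc; 1000 cells/well, Opti-MEM/10% FBS; cpd 4 pt, 1:5; 24 h, 37 deg C, 5% CO2; detection reagent 10 min RT; luminescence.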
# SMN2 splice up = qHTS Assay for Enhancers of SMN2 Splice Variant Expression; HEK293 SMN2-luciferase splicing reporter, luminescence, 30-36 h; Potency, µM (series often up to 46.1 µM), actives largely listed as activators; 210,000 compounds, 2.8% hits; AID 1458, 2008; also: nearly all actives have a fitted effect of over 55% in size
#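 HEK293 cells carry an SMN2 […]–luciferase reporter in which exon 7 inclusion puts luciferase in frame. Cells were plated 10-12 h before compound addition, then incubated 30-36 h at 37C. ONE-Glo luminescence was read; sodium butyrate at 4.5 mM final served as control.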
# FLuc modulator = qHTS profiling assay for firefly luciferase inhibitor/activator using purifed enzyme and Km concentrations of substrates (counterscreen for miR-21 project); 360,000 compounds, 6.9% hits; Potency, µM (top dose mostly 57.5 µM), most hits filed as inhibitors; AID 588342, 2011; Luciferin 4-monooxygenase (Photinus pyralis), P08659; purified FLuc, Km substrates, luminescence inhibition; also: nearly all actives have a fitted effect of over 55% in size
# Target sequence (P08659 whole entry, looked up): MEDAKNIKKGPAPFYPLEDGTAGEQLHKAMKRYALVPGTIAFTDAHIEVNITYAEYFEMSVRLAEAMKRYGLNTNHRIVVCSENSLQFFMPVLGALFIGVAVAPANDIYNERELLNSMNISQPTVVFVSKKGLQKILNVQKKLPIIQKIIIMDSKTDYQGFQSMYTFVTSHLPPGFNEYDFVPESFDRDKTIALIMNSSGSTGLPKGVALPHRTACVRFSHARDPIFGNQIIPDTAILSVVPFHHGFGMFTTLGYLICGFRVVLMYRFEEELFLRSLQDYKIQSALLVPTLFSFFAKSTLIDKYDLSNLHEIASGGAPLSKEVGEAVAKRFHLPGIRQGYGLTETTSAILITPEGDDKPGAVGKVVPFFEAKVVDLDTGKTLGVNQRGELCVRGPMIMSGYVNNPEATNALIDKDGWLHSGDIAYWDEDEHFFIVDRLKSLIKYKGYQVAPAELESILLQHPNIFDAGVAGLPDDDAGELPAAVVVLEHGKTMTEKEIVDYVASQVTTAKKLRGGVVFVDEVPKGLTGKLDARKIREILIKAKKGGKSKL
#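 Biochemical qHTS of compounds, final roughly 60 µM downward over six points, against 10 nM purified firefly luciferase using Km concentrations of substrates (10 uM D-luciferin, 10 uM ATP) in Tris acetate pH 7.5 buffer; luminescence output.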
# NPC1 promoter act = qHTS Assay for NPC1 Promoter Activators; AID 485313, 2010; Potency, µM (highest dose often 9.22 µM), hits mostly activators; 320,000 compounds, 2.4% hits; Huh7 NPC1 promoter luciferase reporter, 24 h; also: nearly all actives have a fitted effect of over 60% in size
#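 Luminescence read-out of NPC1 promoter-driven luciferase in stably transfected Huh7 cells; compounds delivered in DMSO and left 24 h at 37C, 5% CO2, qHTS titration format.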
# Rab9 promoter act = qHTS Assay for Rab9 Promoter Activators; AID 485297, 2010; Potency, µM (titrated, usually from 9.22 µM), most hits filed as activators; 320,000 compounds, 2.8% hits; Huh7 Rab9 promoter-luciferase reporter, luminescence, 24 h; also: nearly all actives have a fitted effect of over 60% in size
#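 Steps: seed 1500 Huh7 Rab9-luc cells per well, rest 2 h at 37 °C; add compound in DMSO; incubate 24 h; add luciferase reagent, 10 min ambient; read luminescence.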
# ELG1 genotox = qHTS screen for small molecules that induce genotoxicity in human embryonic kidney (HEK293T) cells expressing luciferase-tagged ELG1; Potency, µM (doses to about 46 µM), usual class: activators; 330,000 compounds, 1.3% hits; HEK293T ELG1-luciferase reporter, luminescence, 16 h; also: nearly all actives have a fitted effect of over 60% in size
#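 16 hr compound incubation (37 °C, 5% CO2) of HEK293T cells carrying luciferase-tagged ELG1; luciferase then measured by ONE-Glo luminescence after 30 min at RT.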
# A number is an active result; – = inactive; ? = inconclusive; · = no result shown; [ ] = dose if it differs, or a comment. Rows were chosen to be rich in hits. Some 7.4% of all compounds tested hit in one or more screens of this group. Calls follow the shape of the dose curve; as a rule, active = well fitted curve in the direction sought with a large enough effect; inconclusive = small, poorly fitted or top-dose-only effect, or another doubt; inactive = no such curve, though single readings can be large; an effect the other way counts as inactive or inconclusive.
SMILES,p53 reactivator,SMN2 splice up,FLuc modulator,NPC1 promoter act,Rab9 promoter act,ELG1 genotox
Cn1nc(C(=O)Nc2ccc3c(c2)OCCO3)cc1C(=O)O,–,–,9.5µM,–,–,–
O=C(/C=C/c1ccc(Cl)cc1)NCc1ccco1,–,–,13µM,–,–,–
Cc1ccc(C)c(CN2C(=O)c3ccccc3S(=O)c3ccc(C(=O)N4CCN(c5ccccn5)CC4)cc32)c1 (centres undefined),–,4.5µM,–,–,–,–
Cc1ccc(NC(=O)c2ccc3c(c2)NC(=O)CS3)nc1,–,·,?,?,?,9.2µM
CCN1C(=S)SC(=O)C1=C1C=C(C)OC(C)=C1,?,–,?,?,?,–
CCOc1ccccc1C(=O)N(Cc1ccccc1F)C1CCS(=O)(=O)C1 (centres undefined),·,–,–,·,·,·
O=C(NN=C(Cc1ccccc1)Cc1ccccc1)c1ccc(F)cc1,–,–,19µM,–,–,–
Cc1cc(Nc2ccc(Br)cc2)nc(-c2ccccc2O)n1,–,·,?,–,–,–
Cc1ccc(/C=N/NC(=O)c2ccc3nc[nH]c3c2)s1,–,–,?,–,–,–
Cc1ccc(OCC(=O)Nc2ccc(F)cc2)cc1,?,–,15µM,–,–,?
O=C(O)CCNC(=O)/C(=C\C=C\c1ccccc1)NC(=O)c1ccccc1,–,·,–,–,–,–
Cc1ccccc1CN1C[C@@H]2C[C@@H](c3cnc(N4CCOCC4)s3)N3CCC[C@@]23C1=O,–,16µM,–,–,–,–
Cc1ccc2oc(Nc3nc(C)c(C)c(C)n3)nc2c1,–,·,11µM,1.6µM,2.5µM,?
COC(=O)c1ccc(-c2ccc(Cl)cc2)nc1C,?,5.01µM,1.35µM,1.58µM,1.41µM,8.2µM
O=C1CCC/C1=C/Nc1ccc(Cl)cc1,–,–,–,–,–,–
COC(=O)CC1=NN(c2nc3ccccc3s2)C(=O)/C1=C/N(C)C,–,–,?,–,–,–
O=C(Nc1nc2n(n1)C(c1ccc(F)cc1)C=C(c1ccccc1)N2)c1ccco1 (centres undefined),·,·,–,·,·,·
CC1(C)CC(=O)C(N=Nc2ccc(Cl)cc2)=C(O)C1,?,14µM,4.8µM,–,–,?
O=C(O)CSCC(=O)Nc1ccc(C2CCCCC2)cc1,·,–,12µM,·,·,·
O=C(Cn1ccc([N+](=O)[O-])n1)N1CCCc2ccccc21,?,–,17µM,–,–,?
COc1c2ccoc2nc2c(OC)c(O[C@@H]3O[C@H](C)[C@@H](O)[C@@H](O)[C@H]3O)ccc12,·,–,·,·,·,·
Cc1ccc(-c2cc(-c3ccc(C)cc3O)[nH]n2)cc1,·,·,2.4µM,0.71µM,0.89µM,?
FC(F)(F)c1cccc(N2CCN(C3CC4CCC3C4)CC2)c1 (centres undefined),–,·,–,–,–,–
CC1CCCN(Cc2c(O)ccc3c(=O)c(-c4nc5ccccc5s4)c(N)oc23)C1 (centres undefined),–,–,6.75µM,–,–,–
COc1cc2c(cc1OC)CN(CC(=O)Nc1cccc(C(F)(F)F)c1)CC2,–,·,–,–,–,–
SMILES,p53 reactivator,SMN2 splice up,FLuc modulator,NPC1 promoter act,Rab9 promoter act,ELG1 genotox
O=C(N/N=C/c1ccc2c(c1)OCO2)c1ccc(NC(=O)c2ccc(F)cc2)cc1,–,·,–,–,–,–
COc1ccc(Cn2c(C)ccc2C)cc1,–,–,–,–,–,–
O=C(O)c1cccc(OCCO)c1,·,–[9.22 µM],·,·,·,·
CCOC(=O)/C(C#N)=C/c1ccc(N2CCN(C)CC2)cc1,–,–,26.9µM,–,–,–
c1ccc(-c2noc(-c3ccc4ccccc4c3)n2)cc1,?,–,0.269µM,–,–,?
COc1ccc(-c2nnc(SCc3ccccn3)n2C)cc1,–,–,?,–,?,?
Cc1cc(/C=C(\C#N)C(=O)N2CCOCC2)c(C)n1C1CCCC1,–,·,1.1µM,0.5µM,0.32µM,1.6µM
Cc1[nH]n(-c2ccccc2)c(=O)c1/C=N/NC(=O)c1cccc([N+](=O)[O-])c1,–,–,8.49µM,–,–,–
Fc1ccc(NC(=S)Nc2nccs2)cc1,?,?,21µM,?,3.5µM,–

# Screening results deposited in PubChem BioAssay by National Center for Advancing Translational Sciences (NCATS).
